Rows were chosen to be rich in hits. Some 7.7% of all compounds tested hit in one or more screens of this group.
Giardia FBPA inh: qHTS Assay for Inhibitors of Fructose-1,6-bisphosphate Aldolase from Giardia Lamblia; purified Giardia FBPA; Potency, µM (doses to about 59.6 µM), for inactives: at the top dose activity, negative = inhibition, usual class: inhibitors; 0.71% of 290,000 active; also: potency is read from the fitted curve at half-maximal effect; nearly all actives have a fitted effect of over 55% in size
Target sequence (A8B2U2 whole entry, looked up): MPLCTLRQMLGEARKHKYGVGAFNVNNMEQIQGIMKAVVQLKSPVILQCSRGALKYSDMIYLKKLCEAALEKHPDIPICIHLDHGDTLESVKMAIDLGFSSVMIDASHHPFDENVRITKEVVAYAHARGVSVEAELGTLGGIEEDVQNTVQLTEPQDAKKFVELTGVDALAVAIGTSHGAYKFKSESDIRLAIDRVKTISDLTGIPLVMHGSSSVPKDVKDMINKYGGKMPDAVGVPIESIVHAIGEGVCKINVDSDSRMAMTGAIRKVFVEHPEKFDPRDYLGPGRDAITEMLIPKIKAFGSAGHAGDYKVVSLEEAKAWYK
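Giardia FBPA (40 nM reagent) was preincubated 10 min at RT with compound (up to 57.5 uM final), then substrate plus GAPDH/TPI/NAD/arsenate coupling system with diaphorase/resazurin was added; resorufin fluorescence (525/598 nm) was read after 20 min.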
Tb PYK inh: qHTS of Trypanosoma Brucei Inhibitors. pyruvate kinase (Trypanosoma brucei), Q57TT1. TbPYK enzyme, Kinase-Glo Plus ATP luminescence, 45 min. Potency, µM (titrated, usually from 76.8 µM), without a hit: at the highest dose activity, negative = inhibition, most hits filed as inhibitors. 0.12% of 410,000 active. AID 624173, 2012; also: potency is read from the fitted curve at half-maximal effect; nearly all actives have a fitted effect of over 50% in size
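Enzyme and substrate buffer are dispensed first and compound is pin-transferred. ADP at 130 uM final then starts the reaction, which runs 45 min at room temperature. Detection reagent is added for 10 min before luminescence is imaged.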
FMDV inh: High Throughput Screening for Foot and Mouth Disease Virus Antivirals. FMDV antiviral cell-based qHTS. Potency, µM (series often up to 57.9 µM), without a hit: at the top dose activity change, negative = inhibition, actives largely listed as inhibitors. 1.2% of 410,000 active; calls by dose curve; tested in HEK293T cells; also: read-out not given here; potency is read from the fitted curve at half-maximal effect; nearly all actives have a fitted effect of over 45% in size
HCMV inh: qHTS Assay for inhibitors of the human cytomegalovirus (HCMV). HFF cells, HCMV-luciferase reporter, 72 h; stronger effect = lower value. activity change, negative = inhibition, % at 57.5 µM. 4.5% of 410,000 active; in the data active = activity change below about -60%; inconclusive = no clear call, values can overlap the other calls; inactive = above about -39%
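HFF cells seeded 16 h at 37C, treated with compounds, infected with luciferase-reporter HCMV at MOI 1 PFU/cell; luciferase read at 72 h post infection, normalized to buffer-only and Salinomycin controls.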
Sm TGR inh: qHTS Assay for the Inhibitors of Schistosoma Mansoni Peroxiredoxins; Schistosoma mansoni thioredoxin glutathione reductase (TGR), Q962Y6; purified TGR, DTNB reduction, TNB absorbance 405 nm; Potency, µM (doses to about 114 µM), inactives show at the highest dose activity change, negative = inhibition, usual class: inhibitors; 3% of 360,000 active; AID 485364, 2010; also: potency is read from the fitted curve at half-maximal effect; nearly all actives have a fitted effect of over 60% in size
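TGR 20 nM + NADPH 100 uM (dispensed conc.), cpd preinc 15 min RT; start with NADPH (500 uM addition) then DTNB (15 mM addition). Kinetic TNB absorbance, 405 nm filter. Four-parameter Hill fit across titration.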
RE007 growth inh: qHTS Assay for Inhibitors of the HIV-1 protein Vpr | S. pombe RE007 Vpr strain, BacTiter-Glo ATP luminescence, 24 h | Potency, µM (series often up to 92.2 µM), for the others: at the highest dose activity change, negative = less growth, actives largely listed as inhibitors | 0.21% of 360,000 active | AID 651644, 2012; active = well fitted falling curve with a large enough effect; inconclusive = small, poorly fitted or top-dose-only effect; inactive = no such curve, though single readings can be large or run the other way; also: potency is read from the fitted curve at half-maximal effect; nearly all actives have a fitted effect of over 50% in size
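Fission yeast strain RE007, carrying one chromosomally integrated HIV-1 vpr copy, was seeded at OD 0.01 in PMG+AL medium with 23 nL pinned compound. After 24 h at 30 °C and 99% humidity, viability was read by BacTiter-Glo luminescence.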
* marks the source's active call; other numbers are inactive results; ? = inconclusive; nt = no result given; [ ] = another dose, or the depositor's remark. Unless noted, calls follow the shape of the dose curve; as a rule, active = well fitted curve in the direction sought with a large enough effect; inconclusive = small, poorly fitted or top-dose-only effect, or another doubt; inactive = no such curve, though single readings can be large; an effect the other way counts as inactive or inconclusive. % is scaled to controls: 0 for no effect and ±100 for the full control effect.

SMILES | Giardia FBPA inh | Tb PYK inh | FMDV inh | HCMV inh | Sm TGR inh | RE007 growth inh
O=C1C=CC(=O)N1 | nt | -23.9% | -19.9% | ? | 0.891µM* | ?
CCCCN1CC(COc2ccc(OC)cc2)OCCS1(=O)=O (stereo unspecified) | nt | nt | nt | -22.3 | nt | nt
Cc1cc(C)cc(NC(=O)N2CCC(N3CCCCC3)CC2)c1 | nt | -11.0% | -23.2% | 6.2 | 0.3% | nt
CCC(=O)N1c2nc(-c3ccco3)nn2C2(CCCCC2)[C@@H]2CCCC[C@@H]21 | nt | 7.5% | 0.0% | -3.7 | 39.8µM* | nt
CCC(C)(C)n1nnnc1C(c1ccc(O)c(OC)c1)N1CCc2ccccc2C1 (stereo unspecified) | -23.6% | -48.2% | -4.1% | -17.1 | 0.251µM* | -0.5%
CC1O[C@@H](O[C@H]2C(Oc3cc(O)c4c(=O)cc(-c5ccc(O)cc5)oc4c3)OC(CO)C(O)C2O)C(O)C(O)C1O (stereo partly specified) | -12.6% | nt | -4.9% | nt | nt | nt
COc1cc(C/C=C\c2ccccc2)c(OC)cc1O | ? | nt | -4.6% | nt | nt | nt
Cc1ccc(/C=C2/NC(=O)N(Cc3ccccc3)C2=O)o1 | ? | ? | 7.1% | 1.7 | 22.4µM* | 44.7µM*
Cc1ccc2nc(-c3ccc4c(c3)NC(=O)CO4)cn2c1 | ? | -10.7% | 0.0% | 83.2 | -2.8% | -19.8%
CSc1ncc(C(=O)Nc2ccccc2C(F)(F)F)c(-c2ccccc2)n1 | nt | -9.0% | -14.2% | -9.9 | 22.7% | nt
Cc1cc(=O)c(C(=O)N(C)CCc2ccccn2)c2n1-c1ccccc1SC(c1ccsc1)C2 (stereo unspecified) | nt | nt | -7.0% | nt | nt | nt
O=C(Nc1cccc2ccccc12)OC1C=CS(=O)(=O)C1 (stereo unspecified) | -3.0% | 8.7% | -16.6% | -70.1* | -13.6% | 0.9%
Cc1cc(C)nc(NC(=O)/C=C/c2cccs2)c1 | 0.2% | -9.2% | nt | 115.7 | 2.9% | 11.0%
Cc1ccc(N2C(=O)NC(=O)/C(=C\c3ccoc3)C2=O)cc1 | -5.1% | ? | ? | 14.5 | -9.9% | 1.6%
Cc1ccc(Cl)cc1NC(=O)OCCN(C)C(=O)Nc1cc(Cl)ccc1C | nt | nt | nt | -31.6 | nt | nt
O=C(c1ccc(Cl)c([N+](=O)[O-])c1)N1CCN(c2ccccn2)CC1 | 1.2% | -14.2% | -23.8% | ? | 4.5% | 1.8%
COc1ccccc1C1C=C(c2ccccc2)Nc2nnnn21 (stereo unspecified) | -8.8% | -6.8% | -5.1% | ? | -9.6% | -10.0%
COc1oc(C(=O)NC2CCCCC2)c(-c2ccc(Cl)cc2)c1S(=O)(=O)c1ccccc1 | nt | -7.7% | 14.2% | -64.2* | nt | -2.5%
C#CCOCCOCCOCCNc1nc(N2CCN(C(=O)[C@H](CCCCN)n3cc(CCCC)nn3)CC2)nc(N2CCN(C(=O)[C@H](Cc3ccc(O)cc3)n3cc(CCO)nn3)CC2)n1 | 19.8% | -2.1% | -10.2% | nt | 35.5µM* | 7.3%
CCOC(=O)N1C(=O)C[C@H](C(=O)N2CCOCC2)[C@H]1c1ccc(OC)cc1 | nt | nt | nt | -14.4 | nt | nt
COc1ccc(NC2=C(c3ccccc3)C(=O)c3ccccc32)cc1Cl | nt | 3.0% | -8.8% | -6.3 | -4.5% | nt
CC(=O)N1CCN(C(=O)CC2OC(=O)c3ccccc32)CC1 (stereo unspecified) | -21.6% | -7.5% | -9.3% | 38.5 | ? | 44.7µM*
COc1cc(-c2noc(C)c2C#Cc2ccccn2)cc(OC)c1OC | -4.8% | -4.3% | -16.9% | -17.6 | 35.5µM* | -12.9%
Cn1cc([N+](=O)[O-])c(C(=O)Nc2nc(-c3ccc(Cl)cc3)cs2)n1 | -0.2% | 0.2% | ? | -96.4* | 0.4% | -2.5%
O=C(NCC1OCCc2ccccc21)c1ccco1 (stereo unspecified) | -22.0% | -9.0% | -0.8% | -7.5 | 31.6µM* | -1.2%
CCOc1ccc(N(CC(=O)NC2CCCC2)S(=O)(=O)c2ccccc2)cc1 | 0.7% | -8.4% | -7.4% | -64.0* | -1.9% | 2.9%
CC(=O)c1ccc(NC(=O)c2cc(C3CC3)nc3c2c(C)nn3-c2ccc(C)cc2)cc1 | nt | -1.3% | -15.4% | 29.0 | 10.2% | nt

From PubChem
